Test results published in PubChem BioAssay.
Activity calls are given as the source filed them.

Key:
[1] = system: Human papillomavirus type 1a protein E7 (residues 44-93); assay: HPV1a E7 fragment binders on microarrays, primary screen, biochemical, small-molecule microarray, residues 44-93, 635 nm fluorescence (AID 1108); settings: small-molecule microarray binding, fluorescence 635 nm; higher = more signal;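 further: E7 fragment applied at 1 µg/mL in TBST for 1 h at 4 C; score combines spot fluorescence with its signal to noise ratio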
[2] = modulators of HCV replicon luciferase signal, primary screen, HCV replication inhibitor project, Huh7 cells, luciferase reporter (AID 1109); settings: 48 h, higher = more signal;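 further: huh7 hepatoma cells harbouring a luciferase neomycin HCV replicon reporter; luciferase luminescence as measure of HCV replicon replication; test concentration not given here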
[3] = biological target: Left-right determination factor 2 (Homo sapiens) (UniProt O00292); assay: LEFTY2 binders on small-molecule microarrays, primary screen, biochemical, small-molecule microarray, 635 nm fluorescence scan (AID 1110); settings: LEFTY2 binding, higher = more signal
Left-right determination factor 2 (Homo sapiens), sequence (O00292 whole entry, looked up): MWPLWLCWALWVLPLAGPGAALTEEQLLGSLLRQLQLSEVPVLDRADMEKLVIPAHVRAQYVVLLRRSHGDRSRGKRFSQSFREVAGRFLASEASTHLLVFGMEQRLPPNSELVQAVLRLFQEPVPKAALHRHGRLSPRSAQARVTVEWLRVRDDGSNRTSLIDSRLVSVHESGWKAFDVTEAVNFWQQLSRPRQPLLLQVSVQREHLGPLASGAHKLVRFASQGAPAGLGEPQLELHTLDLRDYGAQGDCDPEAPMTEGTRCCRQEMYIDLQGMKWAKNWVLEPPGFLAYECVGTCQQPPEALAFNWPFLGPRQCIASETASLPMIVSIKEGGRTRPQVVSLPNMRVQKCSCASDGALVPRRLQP

[4] = biological target: Calmodulin-1 (Homo sapiens) (UniProt P0DP23); assay: CALM1 binders on microarrays, EGTA buffer, profiling panel, biochemical, small-molecule microarray, Cy5-labelled CALM1 (AID 1111); settings: Cy5-CALM1 binding fluorescence, higher = more signal;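 further: labelled calmodulin applied in Tris saline Tween buffer holding calcium plus EGTA and DTT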
[5] = biological target: Calmodulin-1 (Homo sapiens) (UniProt P0DP23); assay: calcium-bound CALM1 binders on microarrays, profiling panel, artefact control for SMM control-protein annotation, biochemical, small-molecule microarray, Cy5-labelled CALM1, plus calcium (AID 1112); settings: Cy5-CALM1 binding fluorescence, higher = more signal;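 further: score merges spot fluorescence with signal to noise from triplicate slides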
[6] = small-molecule microarray binders of probe aWnt5a, primary screen, biochemical, biotinylated probe, 635/667 nm fluorescence (AID 1113); settings: higher = more signal;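 further: score merges 667 nm fluorescence intensity with signal-to-noise per printed feature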
[7] = small-molecule microarray binders of probe aShh, primary screen, biochemical, biotinylated probe, 635/667 nm fluorescence (AID 1114); settings: higher = more signal;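 further: probe is biotin-labelled aShh protein from a stem cell growth factor screen; measures binding of labelled protein to compounds printed on the slide; score merges feature fluorescence at 667 nm with signal-to-noise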
[8] = small-molecule microarray binders of probe aNog, primary screen, biochemical, biotinylated probe, 635/667 nm fluorescence (AID 1115); settings: higher = more signal;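 further: probe is biotinylated aNog protein used at 0.15 µg/mL for 1 h at 4 C; z-score combines 667 nm fluorescence of each spot with its signal to noise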
[9] = biological target: Torsin-1A-interacting protein 1 (Homo sapiens) (UniProt Q5JTV8); assay: LAP1 binders from COS7 cell lysate, primary screen, small-molecule microarray, 635/667 nm fluorescence (AID 1116); settings: COS7-hLAP1 lysate binding, 635 nm fluorescence, higher = more signal
Torsin-1A-interacting protein 1 (Homo sapiens), sequence (Q5JTV8 whole entry, looked up): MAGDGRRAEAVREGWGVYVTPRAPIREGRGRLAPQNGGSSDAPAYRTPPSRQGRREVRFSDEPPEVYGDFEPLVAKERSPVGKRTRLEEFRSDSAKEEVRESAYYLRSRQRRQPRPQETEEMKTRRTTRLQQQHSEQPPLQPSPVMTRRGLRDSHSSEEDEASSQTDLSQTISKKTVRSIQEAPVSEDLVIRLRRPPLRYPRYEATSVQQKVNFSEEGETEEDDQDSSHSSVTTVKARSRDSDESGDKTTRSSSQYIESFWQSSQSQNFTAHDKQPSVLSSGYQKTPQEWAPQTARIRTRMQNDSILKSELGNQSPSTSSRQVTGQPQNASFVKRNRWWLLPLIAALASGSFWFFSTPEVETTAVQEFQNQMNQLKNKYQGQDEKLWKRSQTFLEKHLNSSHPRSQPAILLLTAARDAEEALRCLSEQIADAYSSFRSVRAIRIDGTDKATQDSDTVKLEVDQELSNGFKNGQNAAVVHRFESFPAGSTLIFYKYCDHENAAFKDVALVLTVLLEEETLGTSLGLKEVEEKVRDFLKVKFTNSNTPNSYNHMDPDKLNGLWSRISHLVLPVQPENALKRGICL

[10] = biological target: Alpha-bungarotoxin (Bungarus multicinctus) (UniProt P60615); assay: alpha-bungarotoxin binders on microarray, profiling panel, artefact control for SMM control protein annotation, biochemical, small-molecule microarray, Alexa647 label, 635/667 nm fluorescence (AID 1117); settings: alpha-BTX-A647 binding fluorescence, higher = more signal
Alpha-bungarotoxin (Bungarus multicinctus), sequence (P60615 whole entry, looked up): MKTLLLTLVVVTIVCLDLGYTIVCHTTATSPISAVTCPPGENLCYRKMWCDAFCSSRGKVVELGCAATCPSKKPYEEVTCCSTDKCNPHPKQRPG

[11] = biological target: Albumin (Bos taurus) (UniProt P02769); assay: bovine serum albumin binders on microarray, profiling panel, artefact control for SMM control protein annotation, biochemical, small-molecule microarray, Alexa647 label, 635/667 nm fluorescence (AID 1118); settings: BSA-A647 binding, fluorescence 635 nm, higher = more signal;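 further: score merges 667 nm emission intensity and signal-to-noise per printed compound spot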
Albumin (Bos taurus), sequence (P02769 whole entry, looked up): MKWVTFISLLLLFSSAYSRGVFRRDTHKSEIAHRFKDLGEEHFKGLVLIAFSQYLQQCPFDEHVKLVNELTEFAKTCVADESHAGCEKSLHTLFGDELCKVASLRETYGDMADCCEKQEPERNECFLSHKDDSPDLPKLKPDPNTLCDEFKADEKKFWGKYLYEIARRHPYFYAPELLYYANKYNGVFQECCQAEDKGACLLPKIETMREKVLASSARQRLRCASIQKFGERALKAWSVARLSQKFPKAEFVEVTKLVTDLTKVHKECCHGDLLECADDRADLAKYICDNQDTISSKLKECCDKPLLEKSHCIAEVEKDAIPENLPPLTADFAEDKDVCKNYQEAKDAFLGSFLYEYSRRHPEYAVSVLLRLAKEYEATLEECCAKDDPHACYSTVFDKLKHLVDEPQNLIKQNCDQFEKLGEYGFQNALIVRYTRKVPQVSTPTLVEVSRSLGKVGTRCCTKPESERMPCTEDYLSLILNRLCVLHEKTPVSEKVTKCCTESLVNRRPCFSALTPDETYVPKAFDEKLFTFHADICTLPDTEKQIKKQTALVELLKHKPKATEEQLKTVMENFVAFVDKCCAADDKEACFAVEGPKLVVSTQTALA

[12] = small-molecule microarray binders of probe aXIP, primary screen, biochemical, NeuroSMM set, 635/667 nm fluorescence (AID 1119); settings: higher = more signal, called active from +8 up or from −8 down;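 further: probe is the protein aXip251-270 applied at 1 µg/mL to compound-printed slides; binding of probe to printed compounds measured as 667 nm fluorescence plus signal to noise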
[13] = small-molecule binders of probe aNOTCH3, primary screen, biochemical, small-molecule microarray, 635/667 nm fluorescence (AID 1120); settings: higher = more signal;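 further: probe is a biotin-tagged antibody raised against NOTCH3 rather than NOTCH3 protein; score merges spot fluorescence near 667 nm with spot signal to noise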
[14] = small-molecule binders of probe aNOTCH2, primary screen, biochemical, small-molecule microarray, 635/667 nm fluorescence (AID 1121); settings: higher = more signal;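 further: score merges feature fluorescence read at 667 nm with its signal to noise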
[15] = biological target: Carbonic anhydrase 2 (Homo sapiens) (UniProt P00918); assay: CAII small-molecule binders, profiling panel, biochemical, small-molecule microarray, Alexa647-labelled CAII (AID 1122); settings: CAII-A647 binding fluorescence, higher = more signal
[16] = COS7 lysate on small-molecule microarray, probe aHis, 635 nm (AID 1123); settings: COS7 cell lysate, fluorescence, higher = more signal;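 further: z-score combines 667nm fluorescence intensity with signal-to-noise per printed compound spot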
[17] = compound binding in COS7 lysate, probe aLAP1, primary screen, cell lysate, small-molecule microarray (AID 1124); settings: probe aLAP1, fluorescence, higher = more signal;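 further: lysate comes from COS7 cells expressing LAP1 and is applied at 0.3 µg/mL; score merges spot fluorescence near 667 nm with signal-to-noise over triplicate slides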
[18] = system: Sam68 (KHDRBS1); assay: Sam68 small-molecule binders, primary screen, biochemical, small-molecule microarray, 635 nm fluorescence (AID 1125); settings: small-molecule microarray binding, higher = more signal;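 further: score merges 667 nm channel intensity with signal to noise over triplicate slides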
[19] = system: Chordin-like protein 2 (CHRDL2); assay: CHRDL2 small-molecule binders, primary screen, biochemical, small-molecule microarray, 635 nm fluorescence (AID 1126); settings: small-molecule microarray binding, fluorescence 635 nm; higher = more signal;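 further: printed compound slides probed with Chrdl2 protein at 4 µg/mL for 1 h at 4 C; score merges 667 nm emission intensity with signal to noise over three replicate slides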
[20] = biological target: Concanavalin-A (Canavalia ensiformis) (UniProt P02866); assay: ConA small-molecule binders, primary screen, artefact control for SMM control protein annotation, biochemical, small-molecule microarray, Alexa647 label, 635 nm (AID 1127); settings: ConA-A647 binding fluorescence, higher = more signal;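 further: z combines 667 nm emission intensity with signal-to-noise across three replicate slides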
Concanavalin-A (Canavalia ensiformis), sequence (P02866 whole entry, looked up): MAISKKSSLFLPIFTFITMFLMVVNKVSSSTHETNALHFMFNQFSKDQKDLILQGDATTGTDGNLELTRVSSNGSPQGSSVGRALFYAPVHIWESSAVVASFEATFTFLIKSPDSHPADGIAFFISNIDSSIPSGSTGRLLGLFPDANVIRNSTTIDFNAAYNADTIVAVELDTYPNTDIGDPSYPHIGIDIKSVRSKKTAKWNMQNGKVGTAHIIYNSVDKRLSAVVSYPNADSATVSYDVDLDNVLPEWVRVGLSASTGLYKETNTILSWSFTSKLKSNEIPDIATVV

SMILES | composite z-score [1] | z-score [2] | composite z-score [3] | composite z-score [4] | composite z-score [5] | composite z-score [6] | composite z-score [7] | composite z-score [8] | composite z-score [9] | composite z-score [10] | composite z-score [11] | composite Z-score [12] | composite z-score [13] | composite z-score [14] | composite z-score [15] | composite z-score [16] | composite z-score [17] | composite z-score [18] | composite z-score [19] | composite z-score [20]
Cc1cc(C)c(C(O)C2C=CC3C(=O)N(c4ccccc4)C(=O)C3N2Nc2ccc(C(C)C)cc2)c(C)c1 (stereo not given) | -0.9 | 0.437 | 0.229 | 2.15 | 1.37 | 0.0792 | 0.664 | 1.21 | 1.27 | 2.85 | 0.585 | 0.904 (inactive) | 0.331 | 0.0557 | 0.712 | 2.78 | 0.8 | 1.29 | -0.545 | 1.18
CCCC[C@@H]1C[C@H]1[C@@H](NC(=O)c1ccccc1)c1ccc(C(F)(F)F)cc1 | -1.52 | -0.444 | -1.06 | -0.17 | 0.87 | -0.0084 | -0.296 | -0.194 | -0.309 | -0.501 | -0.0844 | -0.157 (inactive) | 0.0562 | -0.0698 | 0.009 | -0.511 | -0.134 | -1.5 | -1.15 | -0.917
COC(=O)[C@@]1(Cc2ccc(OC)cc2)[C@H]2c3cc(C(=O)N4CCCC4)n(Cc4c(-c5ccccc5)noc4C)c3C[C@H]2CN1C(=O)c1ccccc1 | 1.41 | -2.21 | -0.181 | 1.5 | 0.716 | 0.42 | 0.268 | 1.85 | 0.764 | 0.818 | 0.634 | 0.216 (inactive) | 0.576 | 0.251 | 0.446 | 3.24 | 0.214 | 1.35 | -0.748 | 0.978
CC(C)(C)OC(=O)CC[C@]1(C(=O)NCC(O)CO)N=C(c2ccc(OCCCO)cc2)O[C@H]1c1ccccc1 (stereo not given in full) | 1.32 | -1.74 | -1.13 | 0.451 | 1.24 | -0.0403 | -0.0904 | 0.701 | 1.93 | -0.383 | 0.902 | 0.561 (inactive) | -0.0678 | -0.0843 | 0.873 | 3.11 | 0.0605 | 0.723 | -0.852 | -0.137
COC(=O)[C@@]1(Cc2ccc(OC)cc2)[C@H]2c3cc(C(=O)N(C)C)n(Cc4ccc(Cl)c(C(F)(F)F)c4)c3C[C@H]2CN1C(=O)c1ccccc1 | 1.39 | -2 | -0.566 | 1.41 | 1.12 | 0.235 | 1.19 | 2.18 | 0.535 | 0.99 | 0.962 | 0.579 (inactive) | 0.406 | 0.29 | 0.377 | 2.65 | 0.0516 | 1.26 | -0.763 | 0.952
C=CCNC(=O)[C@H]1[C@@H]2C(=O)O[C@@H](c3ccccc3)[C@@H](c3ccccc3)N2[C@@H](c2ccc(O)cc2)[C@]12C(=O)Nc1ccc(C#CC3(O)CCCCCC3)cc12 | 0.903 | -0.979 | 0.405 | 0.823 | 0.215 | -0.036 | 0.0358 | 0.557 | 0.854 | 0.448 | 0.201 | -0.005 (inactive) | 0.0961 | -0.0695 | 0.714 | 2.11 | 0.355 | 1.1 | 0.215 | 0.556
C=C[C@@H](COC(C)=O)N(C(=O)OC(C)(C)C)S(=O)(=O)c1ccc(Br)cc1 | 0.789 | 0.429 | 1.27 | 0.486 | 0.367 | 0.0973 | -0.141 | -0.0317 | 1.06 | 1.32 | 0.321 | 0.388 (inactive) | 0.0494 | -0.0401 | 0.646 | 0.155 | -0.101 | 0.827 | 1.4 | 1.12
Cc1ccccc1C(O)C1C=CC2C(=O)N(C)C(=O)C2N1N(c1ccccc1)c1ccccc1 (stereo not given) | -1.19 | -0.247 | -0.0024 | -0.945 | -0.454 | 0.0737 | 0.0582 | 0.387 | 0.0266 | 0.305 | 0.25 | 0.111 (inactive) | 0.84 | 0.473 | 0.833 | -0.266 | 0.307 | -1.29 | 0.682 | -0.752
